Compound activity (PubChem BioAssay)
In the library only some 3.8% were active in any assay of this set; here they are far more common.
Jurkat NFkB inh = inhibitors of induced NF-kB luciferase reporter, primary screen, TCR NF-kB activation inhibitor project, cell-based, luminescence, uHTS; Jurkat, PMA/ionomycin-induced NF-kB luciferase reporter; inhibition, % at 4 µM; 330,000 tested, 0.53% active; AID 435003, 2010; in the data active = inhibition above about 50%
697 NFkB inh = inhibitors of PMA/ionomycin-induced NF-kB reporter, 697 cells, primary screen, B-cell NF-kB inhibitor project, cell-based, luminescence, uHTS; 330,000 tested, 0.33% active; inhibition, % at 4 µM; 697 B-cell NF-kB luciferase reporter, 16 h; AID 435022, 2010; in the data active = inhibition above about 35%
NTR1 agonist = agonists of human NTR1, primary screen, imaging, U2OS cells, beta-arrestin-GFP, high content | 330,000 tested, 0.17% active | activation, % at 20 µM | AID 493036, 2011 | Neurotensin receptor type 1 (Homo sapiens), P30989 | NTR1-U2OS beta-arrestin-GFP spot imaging, agonist mode;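 active = activation at or above 40% of the spot to cytoplasm intensity ratio, with at least 20 cells analyzed; inconclusive = wells under 20 cells, flagged as cytotoxic or low count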;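 also: 0% = DMSO without peptide and 100% = 100 nM NTR1 peptide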
Bfl-1 A1 inh = caspase 3/7 activation in MEF A1-2A-BIM cells, primary screen, A1 inhibitor project, cell-based, luminescence, HTS. Caspase-Glo 3/7 luminescence, 3 h; percent of clofoctol response, vehicle zero. caspase activation, % (test concentration not listed). 330,000 tested, 0.066% active. AID 2462, 2010;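 active = over half of replicate activation scores above 10%, or exactly half above 10 with the replicate mean above 10; inconclusive = replicate mean below 10 yet half the replicates above 10; inactive = over half of replicates below 10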
Beta cell apopt = inhibitors of cytokine-induced beta cell apoptosis, primary screen, luminescence; protection from apoptosis, % (test concentration not listed); AID 435005, 2010; INS-1E cytokine-induced death, ATP luminescence, 48 h; percent of positive-control rescue, neutral wells zero; 300,000 tested, 0.8% active;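 active = Every replicate reaches about 75%, or at least half do and their mean reaches it too, limit read from the data; inconclusive = At least half of replicates reach the limit but their mean does not; inactive = Under half of replicates reach the limit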;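 also: 0% = cytokine-treated negative control wells and 100% = positive control rescue; higher means more ATP so stronger rescue from cytokine killing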
Mdm2 MdmX PPI = inhibitors of human Mdm2-MdmX association, primary screen, cell-based, luminescence, split luciferase, SaOS-2, uHTS | SaOS-2 split-luciferase Mdm2/MdmX complementation | Protein Mdm4 (Homo sapiens) + E3 ubiquitin-protein ligase Mdm2 (Homo sapiens), … | inhibition, % at 8 µM | 330,000 tested, 3% active | AID 485346, 2010;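 active = inhibition of at least 50% at 8 µM in the primary screen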
Target sequence (O15151 whole entry, looked up): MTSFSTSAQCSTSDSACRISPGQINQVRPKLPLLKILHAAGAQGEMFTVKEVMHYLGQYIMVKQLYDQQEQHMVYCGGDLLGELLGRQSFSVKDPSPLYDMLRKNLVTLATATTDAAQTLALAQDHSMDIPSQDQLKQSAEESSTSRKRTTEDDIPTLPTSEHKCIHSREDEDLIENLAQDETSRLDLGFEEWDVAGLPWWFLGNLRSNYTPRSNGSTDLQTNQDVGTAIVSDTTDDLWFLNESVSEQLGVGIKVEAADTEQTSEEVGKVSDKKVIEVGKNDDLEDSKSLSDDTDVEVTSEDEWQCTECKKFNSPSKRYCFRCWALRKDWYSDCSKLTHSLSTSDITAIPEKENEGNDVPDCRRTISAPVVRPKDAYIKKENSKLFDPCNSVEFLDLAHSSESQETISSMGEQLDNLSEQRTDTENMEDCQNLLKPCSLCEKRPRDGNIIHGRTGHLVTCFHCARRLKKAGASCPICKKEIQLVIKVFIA
Target sequence (Q00987 whole entry, looked up): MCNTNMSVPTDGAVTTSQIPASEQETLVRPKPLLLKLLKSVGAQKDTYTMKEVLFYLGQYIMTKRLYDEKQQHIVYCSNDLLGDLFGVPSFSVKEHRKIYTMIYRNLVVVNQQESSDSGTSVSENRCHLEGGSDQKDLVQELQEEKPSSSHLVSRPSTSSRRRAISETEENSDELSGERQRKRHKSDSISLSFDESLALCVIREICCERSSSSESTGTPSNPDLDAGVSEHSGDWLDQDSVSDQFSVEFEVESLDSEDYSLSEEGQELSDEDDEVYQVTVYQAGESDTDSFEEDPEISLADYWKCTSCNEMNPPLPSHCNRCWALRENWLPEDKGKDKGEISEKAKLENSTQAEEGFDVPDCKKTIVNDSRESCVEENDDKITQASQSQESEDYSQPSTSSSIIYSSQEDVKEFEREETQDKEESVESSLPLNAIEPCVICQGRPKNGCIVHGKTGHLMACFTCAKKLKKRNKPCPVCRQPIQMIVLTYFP
Mdm2 MdmX conf = Mdm2-MdmX complex disruptors, retested hits, confirmation, luminescence, single concentration. shares compounds with Mdm2 MdmX PPI. inhibition, % at 8 µM. AID 489028, 2010. Mdm2-MdmX binding, luminescent assay. 10,000 tested, 55% active; in the data active = inhibition above about 40%
Full FLuc ctr = full-length luciferase signal inhibition, confirmation, counter-screen for Mdm2/MdmX interaction inhibitor project, cell-based, single concentration, SaOS-2 | inhibition, % at 8 µM | 6,200 tested, 77% active | SaOS-2 full-length luciferase counterscreen, luminescence | shares compounds with Mdm2 MdmX PPI;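 active = mean inhibition at 8 µM reaching about 37%, which flags the compound as non-specific, limit read from the data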;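 also: p53-null SaOS-2 cells with luciferase driven by a doxycycline-inducible promoter; compound on cells about two nights before reading with doxycycline added after day one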
* marks the source's active call; other numbers are inactive results; ? = inconclusive; . = no result shown.

SMILES	Jurkat NFkB inh	697 NFkB inh	NTR1 agonist	Bfl-1 A1 inh	Beta cell apopt	Mdm2 MdmX PPI	Mdm2 MdmX conf	Full FLuc ctr
Cc1cc(C)cc(NC(=O)CCc2nc3sc4c(c3c(=O)[nH]2)CCCC4)c1	12	32	8	-1	.	82*	94*	96*
OC(c1cc(C(F)(F)F)nc2c(Cl)cc(Cl)cc12)C1CCCCN1 (centres undefined)	3	-45	20	2	36	68*	42*	48*
Cc1ccc(S(=O)(=O)Nc2ccc(NC(=O)Nc3cccc(C(F)(F)F)c3)cc2)cc1	4	-12	37	1	96*	85*	46*	77*
CCN1CCN(C(=O)CCc2nnc3ccc(N4CCN(c5cccc(OC)c5)CC4)nn23)CC1	-19	-47	-1	1	-3	-5	.	.
C[C@H]1[C@H](C)CC[C@]2(C(=O)O)CC[C@]3(C)C(=CC[C@@H]4[C@@]5(C)C[C@@H](O)[C@H](O)C(C)(C)[C@@H]5CC[C@]43C)[C@H]12	4	22	18	0	2	68*	25	.
Cc1cc(Nc2ccc(F)cc2F)n2ncnc2n1	12	9	2	1	4	14	.	.
COc1cc(NC(=O)c2cc3ccccc3o2)ccc1NC(=O)c1ccco1	14	18	2	0	-1	28	.	.
O=[N+]([O-])c1ccc(S(=O)(=O)c2ccccc2)nc1	25	-76	16	-2	106*	95*	97*	50*
O=C(OCc1cc(=O)n2ccsc2n1)c1ccccc1NCCO	3	-20	-1	-2	-8	20	.	.
Nc1ccc(C(=O)N/N=C\c2cc(N=Nc3cccc4ccccc34)ccc2O)cc1	7	-57	-1	0	70	57*	67*	36*
Cc1cccc(OCCC(=O)Nc2ccc(N3CCOCC3)cc2N2CCOCC2)c1	-10	0	3	0	-2	-30	.	.
N/C(=N\c1nc(CSc2nc3ccccc3s2)cc(=O)[nH]1)Nc1ccc(F)cc1	42	11	12	2	7	57*	46*	52*
CC(C)=CCc1cc([C@@H]2COc3c(ccc4c3C=CC(C)(C)O4)C2)c(O)cc1O	20	-26	23	1	15	64*	-7	.
c1coc(CNc2nc3ccccc3n2CCN2CCOCC2)c1	-15	-20	-1	0	13	-6	.	.
Cc1ccc(NC(=O)CSc2nnc(CNC(=O)c3ccco3)n2C)c(C)c1	-2	19	1	-1	.	-20	.	.
Cc1ccc(N/N=C(\C#N)C(N)=S)cc1C	18	-7	3	-2	-4	64*	53*	72*
COc1cccc(NC(=O)C(=O)N/N=C/c2cc(C)n(-c3ccc(Cl)c(Cl)c3)c2C)c1	-27	-39	1	-1	3	55*	19	.
CC1CCN(c2nc(-c3cccnc3)nc3scc(-c4ccccc4)c23)CC1	2	-11	2	1	9	17	.	.
O=C(Nc1ccc(-c2n[nH]c(=S)o2)cc1)c1ccccc1	-20	-2	-1	-6	-4	2	.	.
COc1ccc(/C=C2\SC(=S)N(CCC(=O)N3CCCCC3)C2=O)cc1	-1	15	3	0	-16	64*	46*	90*
CCOC(=O)c1c(NC(=O)CSc2nnc(-c3c[nH]c4ccccc34)n2C)sc2c1CCCC2	14	-23	4	1	17	61*	15	.
CC(=O)c1ccccc1OCC(O)CN1CCN(CCN2C(=O)c3cccc4cccc(c34)C2=O)CC1 (centres undefined)	9	3	2	0	15	-13	.	.
COc1cccc(CNC(=O)CCCCCNC(=O)N2CCn3c2nc2ccccc23)c1	2	9	0	0	-2	7	.	.
COc1ccc(CCn2c(=N)c(C(=O)NC3CCCCC3)cc3c(=O)n4ccccc4nc32)cc1	0	5	11	0	9	93*	31	82*
O=C(/C(=C(\[O-])c1ccccc1)[n+]1ccc2ccccc2c1)c1ccc([N+](=O)[O-])cc1	10	-3	0	0	-2	-8	.	.
O=C(Nc1nnc(-c2ccccc2Cl)s1)c1ccccc1F	-8	-14	2	-2	0	86*	-8	.
C[C@]12C(=O)N(c3ccc(C(F)(F)F)cc3)C(=O)N1[C@@H]1c3ccccc3OC[C@@H]1[C@H]2c1ccccc1	14	10	3	1	10	50*	50*	74*
